According to PubChem BioAssay (EPA / NIEHS):
Values joined by “and” are separate entries in the source; they are usually repeats but may differ in a detail not shown here. Equal entries are not always repeated. Results filed as inconclusive are left out. Active and inactive are the calls of the source. How the source made its calls, unless noted: active means hit-call score of the fitted dose curve at least 0.9, where 1 is the maximum; inactive means score below 0.9.

Tests used:
[1] = read-out: Macrophage colony-stimulating factor (MCSF), CSF1 (gene 1435); experiment: BSK_LPS_MCSF: BioMAP Diversity Plus: LPS Assay for Macrophage colony-stimulating factor (MCSF) Biomarker Activity (AID 2283083); details: primary human HUVEC with PBMC; actives raise or lower the signal
In short: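 Compound is added to a human vascular primary co-culture of umbilical vein endothelium and blood mononuclear cells. After 24 h, M-CSF is quantified by ELISA. Signal changes are fitted in both directions against DMSO.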

[2] = read-out: Tissue Factor, F3 (gene 2152); experiment: BSK_LPS_TissueFactor: BioMAP Diversity Plus: LPS Assay for Tissue Factor Biomarker Activity (AID 2283084); details: primary human HUVEC with PBMC; actives raise or lower the signal
In short: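 In this co-culture system of umbilical vein endothelium with PBMC, stimulated with LPS, cell-surface CD142 is detected by ELISA at 24 h. Endpoint values derive from bidirectional fitting, DMSO serving as baseline.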

[3] = read-out: Tumor necrosis factor (Homo sapiens) (UniProt P01375); experiment: BSK_LPS_TNFa: BioMAP Diversity Plus: LPS Assay for Tumour Necrosis Factor alpha (TNFa) Biomarker Activity (AID 2283085); details: primary human HUVEC with PBMC; actives raise or lower the signal;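 on AC50: TNFa protein level quantified by ELISA in the co-culture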
In short: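 Cells (umbilical vein endothelium plus peripheral blood mononuclear cells) were dosed with chemical, incubated 24 h, then TNFa was quantified by ELISA; values derive from bidirectional fitting with DMSO as baseline.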

[4] = read-out: Vascular cell adhesion molecule 1 (VCAM1), VCAM1 (gene 7412); experiment: BSK_LPS_VCAM1: BioMAP Diversity Plus: LPS Assay for Vascular cell adhesion molecule 1 (VCAM1) Biomarker Activity (AID 2283086); details: primary human HUVEC with PBMC; actives raise or lower the signal
In short: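 Cells are dosed in an LPS-stimulated endothelial/mononuclear co-culture and, after 24 h, VCAM-1 is quantified by ELISA. Activity in either direction is fitted relative to the DMSO negative control.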

[5] = read-out: CD38, CD38 (gene 952); experiment: BSK_SAg_CD38: BioMAP Diversity Plus: SAg Assay for CD38 Biomarker Activity (AID 2283087); details: primary human HUVEC with PBMC; actives raise or lower the signal
In short: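 CD38 quantified by ELISA (fluorescence) in a superantigen-activated endothelial cell–PBMC co-culture at 24 h post-dose. Activity fitted in both directions relative to DMSO; parallel SRB and Alamar Blue cytotoxicity read-outs.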

[6] = read-out: CD40, CD40 (gene 958); experiment: BSK_SAg_CD40: BioMAP Diversity Plus: SAg Assay for CD40 Biomarker Activity (AID 2283088); details: primary human HUVEC with PBMC; actives raise or lower the signal
In short: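 Fluorescence ELISA read-out of CD40 from umbilical vein endothelium plus peripheral blood mononuclear cells, sampled 24 h after dosing. Values come from bidirectional curve fitting with DMSO as baseline.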

[7] = read-out: CD69, CD69 (gene 969); experiment: BSK_SAg_CD69: BioMAP Diversity Plus: SAg Assay for CD69 Biomarker Activity (AID 2283089); details: primary human HUVEC with PBMC; actives raise or lower the signal;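 on AC50: cell surface CD69 protein quantified by ELISA with fluorescence detection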
In short: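 ELISA, fluorescence read-out: CD69 on human umbilical vein endothelial cell + PBMC co-culture, 24 h post-dosing. Gain or loss of signal fitted bidirectionally against DMSO baseline.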

[8] = read-out: Monocyte Chemoattractant Protein-1 (MCP1), CCL2 (gene 6347); experiment: BSK_SAg_MCP1: BioMAP Diversity Plus: SAg Assay for Monocyte Chemoattractant Protein-1 (MCP1) Biomarker Activity (AID 2283090); details: primary human HUVEC with PBMC; actives raise or lower the signal
In short: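 Values derive from bidirectional fitting of ELISA-measured MCP1 against DMSO controls. Readings were taken 24 h after dosing human vascular endothelial cells co-cultured with peripheral blood mononuclear cells under superantigen stimulation.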

[9] = read-out: E-selectin (Homo sapiens) (UniProt P16581); experiment: BSK_SAg_Eselectin: BioMAP Diversity Plus: SAg Assay for Eselectin Biomarker Activity (AID 2283091); details: primary human HUVEC with PBMC; actives raise or lower the signal
In short: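 Primary human endothelial cells and peripheral blood mononuclear cells were co-cultured and exposed to chemical for 24 hours. E-selectin levels were then quantified by ELISA, with bidirectional curve fitting normalised to DMSO controls.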

[10] = read-out: Monokine induced gamma interferon (MIG), CXCL9 (gene 4283); experiment: BSK_SAg_MIG: BioMAP Diversity Plus: SAg Assay for Monokine induced gamma interferon (MIG) Biomarker Activity (AID 2283092); details: primary human HUVEC with PBMC; actives raise or lower the signal
In short: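 ELISA readout of MIG/CXCL9; primary human umbilical vein endothelial cells co-cultured with peripheral blood mononuclear cells; 24 h post-dose; gain/loss fit vs DMSO baseline.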

[11] = BSK_SAg_PBMCCytotoxicity: PBMC Cytotoxicity Assessment in the BioMAP Diversity Plus: SAg Assay (AID 2283093); details: primary human HUVEC with PBMC;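 further: PBMC viability measured as Alamar Blue reduction fluorescence at 546/580 nm; fitted both ways against DMSO so a hit may be loss or gain of signal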;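 on AC50: PBMC superantigen activated with SEB plus TSST-1 one hour after compound addition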
In short: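 Alamar Blue reduction (6 h, 546/580 nm) reports PBMC cytotoxicity after 90 h superantigen activation (SEB, TSST-1; 20 ng/mL final each) with 1 h compound pre-treatment. Gain or loss of signal fitted versus DMSO.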

[12] = read-out: Interleukin-8 (IL8), CXCL8 (gene 3576); experiment: BSK_SAg_IL8: BioMAP Diversity Plus: SAg Assay for Interleukin-8 (IL8) Biomarker Activity (AID 2283094); details: primary human HUVEC with PBMC; actives raise or lower the signal
In short: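 Chemicals were dosed onto a human endothelial–PBMC co-culture, and IL-8 was quantified by ELISA after 24 h. Both increases and decreases were fitted relative to DMSO.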

[13] = BSK_SAg_Proliferation: Cell Proliferation Assessment in the BioMAP Diversity Plus: SAg Assay (AID 2283095); details: primary human HUVEC with PBMC;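 further: relative cell number as total protein by SRB absorbance in sub-confluent culture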
In short: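 Absorbance of sulforhodamine B at 560 nm reports total protein in a human vascular endothelial/PBMC co-culture after 96 h chemical exposure. Gain or loss of signal is fitted in both directions against DMSO.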

[14] = BSK_SAg_SRB: Viability Assessment in the BioMAP Diversity Plus: SAg Assay (AID 2283096); details: primary human HUVEC with PBMC;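 further: cells read one day after compound addition; hits may be either gain or loss of signal compared with DMSO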
In short: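 This overt-cytotoxicity endpoint quantifies protein in human endothelial/PBMC co-cultures at 24 h using SRB absorbance (560 nm) after trichloroacetic acid fixation. Values reflect signal change from the DMSO negative control, fitted bidirectionally.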

[15] = target: human CYP2B6, CYP2B6 (gene 1555) (UniProt P20813); experiment: NVS_ADME_hCYP2B6: NovaScreen (NVS) CYP450-related Enzyme Activity (ADME) Assay for human CYP2B6 (AID 2283101; active means hit-call score of the fitted dose curve at least 0.9, where 1 is the maximum)
Chain of human CYP2B6, CYP2B6 (gene 1555) (P20813 whole entry, looked up): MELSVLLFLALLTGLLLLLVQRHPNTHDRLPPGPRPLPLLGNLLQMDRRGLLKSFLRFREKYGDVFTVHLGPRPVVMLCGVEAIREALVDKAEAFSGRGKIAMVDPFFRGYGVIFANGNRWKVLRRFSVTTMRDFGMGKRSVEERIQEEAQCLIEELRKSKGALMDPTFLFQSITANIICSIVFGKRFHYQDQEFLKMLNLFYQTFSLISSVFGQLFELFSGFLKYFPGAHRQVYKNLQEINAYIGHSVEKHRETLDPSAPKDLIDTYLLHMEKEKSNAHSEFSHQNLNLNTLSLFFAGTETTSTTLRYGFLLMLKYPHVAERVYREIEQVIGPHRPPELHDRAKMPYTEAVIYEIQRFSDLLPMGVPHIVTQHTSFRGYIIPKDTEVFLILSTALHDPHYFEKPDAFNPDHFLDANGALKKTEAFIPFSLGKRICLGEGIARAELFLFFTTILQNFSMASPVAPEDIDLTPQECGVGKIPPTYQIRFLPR
In short: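 Fluorescence-based enzyme activity of recombinant human CYP2B6, measured 1 h post-dose against acetonitrile vehicle baseline. Screened at a single concentration of 10 uM in duplicate before concentration-response follow-up.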

[16] = target: human CYP2D6, CYP2D6 (gene 1565) (UniProt P10635); experiment: NVS_ADME_hCYP2D6: NovaScreen (NVS) CYP450-related Enzyme Activity (ADME) Assay for human CYP2D6 (AID 2283107; active means hit-call score of the fitted dose curve at least 0.9, where 1 is the maximum)
Chain of human CYP2D6, CYP2D6 (gene 1565) (P10635 whole entry, looked up): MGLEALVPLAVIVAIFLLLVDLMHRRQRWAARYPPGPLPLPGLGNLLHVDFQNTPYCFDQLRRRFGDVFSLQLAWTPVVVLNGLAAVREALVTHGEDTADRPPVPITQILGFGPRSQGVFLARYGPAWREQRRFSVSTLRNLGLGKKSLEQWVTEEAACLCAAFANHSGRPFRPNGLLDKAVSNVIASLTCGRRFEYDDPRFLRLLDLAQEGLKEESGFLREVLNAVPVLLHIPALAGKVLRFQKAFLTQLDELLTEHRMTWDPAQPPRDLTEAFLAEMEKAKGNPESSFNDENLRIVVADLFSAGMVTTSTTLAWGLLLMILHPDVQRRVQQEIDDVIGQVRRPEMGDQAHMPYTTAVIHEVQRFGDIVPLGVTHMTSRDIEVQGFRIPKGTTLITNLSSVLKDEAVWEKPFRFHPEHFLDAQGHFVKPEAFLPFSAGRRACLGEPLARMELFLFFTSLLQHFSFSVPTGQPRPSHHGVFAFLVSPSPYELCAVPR
In short: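 Compounds were first tested in duplicate at 10 uM against recombinant enzyme produced in insect cells, with substrate turnover measured by fluorescence after 1 hour. Decreased signal, referenced to acetonitrile vehicle, was taken as reduced enzyme activity. Active chemicals went on to concentration-response testing.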

[17] = target: human CYP1A1, CYP1A1 (gene 1543) (UniProt P04798); experiment: NVS_ADME_hCYP1A1: NovaScreen (NVS) CYP450-related Enzyme Activity (ADME) Assay for human CYP1A1 (AID 2283100; active means hit-call score of the fitted dose curve at least 0.9, where 1 is the maximum)
Chain of human CYP1A1, CYP1A1 (gene 1543) (P04798 whole entry, looked up): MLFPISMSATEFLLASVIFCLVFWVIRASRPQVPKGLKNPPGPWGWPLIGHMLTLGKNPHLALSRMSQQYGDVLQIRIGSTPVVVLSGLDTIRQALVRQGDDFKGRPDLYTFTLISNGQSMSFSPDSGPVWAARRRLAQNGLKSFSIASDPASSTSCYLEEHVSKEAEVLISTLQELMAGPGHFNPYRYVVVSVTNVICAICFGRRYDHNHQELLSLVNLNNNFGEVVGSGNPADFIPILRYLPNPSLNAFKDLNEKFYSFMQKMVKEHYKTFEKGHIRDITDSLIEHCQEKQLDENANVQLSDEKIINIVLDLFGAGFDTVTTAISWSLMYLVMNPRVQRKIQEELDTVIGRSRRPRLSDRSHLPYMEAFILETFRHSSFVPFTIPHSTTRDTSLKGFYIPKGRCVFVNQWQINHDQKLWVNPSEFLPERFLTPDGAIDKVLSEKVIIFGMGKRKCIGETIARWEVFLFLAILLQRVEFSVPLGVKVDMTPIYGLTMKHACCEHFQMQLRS
In short: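 Compounds first went through duplicate single-concentration testing at 10 uM against purified CYP1A1. Those passing a threshold such as 30% inhibition entered singleton dose-response, highest concentration 20 uM. Signal was fluorescence measured after 1 hour.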

[18] = target: human CYP1A2, CYP1A2 (gene 1544) (UniProt P05177); experiment: NVS_ADME_hCYP1A2: NovaScreen (NVS) CYP450-related Enzyme Activity (ADME) Assay for human CYP1A2 (AID 2283102; active means hit-call score of the fitted dose curve at least 0.9, where 1 is the maximum;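 further: fluorescence from turnover of a fluorogenic substrate by recombinant insect-cell CYP1A2; potency for inhibition since loss of fluorescence marks reduced CYP1A2 activity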)
Chain of human CYP1A2, CYP1A2 (gene 1544) (P05177 whole entry, looked up): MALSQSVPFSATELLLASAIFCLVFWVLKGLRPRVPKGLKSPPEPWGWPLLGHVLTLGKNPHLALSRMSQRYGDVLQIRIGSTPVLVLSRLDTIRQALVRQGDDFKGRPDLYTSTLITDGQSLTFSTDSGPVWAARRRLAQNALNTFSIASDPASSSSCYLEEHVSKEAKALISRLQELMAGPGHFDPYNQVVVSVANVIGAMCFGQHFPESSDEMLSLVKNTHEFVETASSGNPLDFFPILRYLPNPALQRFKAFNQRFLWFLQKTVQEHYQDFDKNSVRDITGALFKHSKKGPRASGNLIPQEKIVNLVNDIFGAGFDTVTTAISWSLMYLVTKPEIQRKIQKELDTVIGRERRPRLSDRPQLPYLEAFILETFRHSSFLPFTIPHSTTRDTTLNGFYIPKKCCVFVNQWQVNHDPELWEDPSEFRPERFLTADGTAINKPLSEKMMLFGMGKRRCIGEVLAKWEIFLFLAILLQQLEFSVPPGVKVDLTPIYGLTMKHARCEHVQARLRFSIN
In short: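 Compounds were tested at 10 uM in duplicate against recombinant CYP1A2 produced in insect cells. Enzyme activity was measured by fluorescence 0.5 h after dosing, with loss of signal versus acetonitrile control. Active compounds were re-tested in concentration series.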

Measured: AC50

Chain of E-selectin (Homo sapiens) (P16581 whole entry, looked up): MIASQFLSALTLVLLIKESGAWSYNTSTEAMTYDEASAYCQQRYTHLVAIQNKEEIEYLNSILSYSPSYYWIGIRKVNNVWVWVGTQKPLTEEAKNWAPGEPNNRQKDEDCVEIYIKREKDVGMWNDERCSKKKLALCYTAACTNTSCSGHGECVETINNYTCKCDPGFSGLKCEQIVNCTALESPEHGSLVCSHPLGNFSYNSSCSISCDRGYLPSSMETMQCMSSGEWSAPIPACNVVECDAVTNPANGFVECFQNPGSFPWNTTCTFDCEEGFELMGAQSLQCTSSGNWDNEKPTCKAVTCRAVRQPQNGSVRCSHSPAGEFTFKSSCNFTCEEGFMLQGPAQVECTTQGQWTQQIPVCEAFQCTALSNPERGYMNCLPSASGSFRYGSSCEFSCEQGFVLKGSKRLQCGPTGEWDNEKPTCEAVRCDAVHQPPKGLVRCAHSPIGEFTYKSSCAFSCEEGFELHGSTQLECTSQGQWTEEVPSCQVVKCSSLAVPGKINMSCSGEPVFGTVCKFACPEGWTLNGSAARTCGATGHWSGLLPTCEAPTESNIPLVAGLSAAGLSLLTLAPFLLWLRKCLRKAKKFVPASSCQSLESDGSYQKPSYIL
Chain of Tumor necrosis factor (Homo sapiens) (P01375 whole entry, looked up): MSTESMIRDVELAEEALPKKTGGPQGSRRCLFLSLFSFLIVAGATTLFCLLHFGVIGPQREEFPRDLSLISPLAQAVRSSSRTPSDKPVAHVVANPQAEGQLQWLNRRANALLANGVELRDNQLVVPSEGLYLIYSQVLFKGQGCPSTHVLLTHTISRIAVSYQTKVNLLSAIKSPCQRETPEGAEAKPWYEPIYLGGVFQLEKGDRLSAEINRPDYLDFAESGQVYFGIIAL

CN(C)c1ccc(C(=C2C=CC(=[N+](C)C)C=C2)c2ccccc2)cc1
active: [1] 0.0379 µM | [2] 0.025 µM | [3] 13.8 nM | [4] 0.00781 µM | [5] 0.0535 µM | [6] 0.00857 µM | [7] 0.00338 µM | [8] 0.026 µM | [9] 8.2 nM | [10] 132 nM | [11] 481 nM | [12] 2.78 µM | [13] 15.3 nM | [14] 74.7 nM

O=C1OC2(c3ccccc31)c1cc(I)c(O)c(I)c1Oc1c2cc(I)c(O)c1I
inactive: [3] | [10] | [11] | [12] | [13] | [14]
active: [1] 6.69 µM | [2] 19.8 µM | [4] 9.02 µM | [5] 7.06 µM | [6] 12 µM | [7] 10.5 µM | [8] 10.2 µM

CCCCC=O
not listed: [15] | [16] | [17] | [18]
inactive: all other assays above

Cc1cccc2c1ccc1ccccc12
active: [2] 3.97 µM
not listed: [15] | [16] | [17] | [18]
inactive: all other assays above

CN(Cc1cnc2nc(N)nc(N)c2n1)c1ccc(C(=O)N[C@@H](CCC(=O)O)C(=O)O)cc1
active: [13] 3.39 µM and 2.18 µM and 1.17 µM
not listed: [16] | [17] | [18]
inactive: all other assays above

CCCCCCCCCCCCCCCCCC[N+](C)(C)Cc1ccccc1
active: [1] 2.73 µM | [2] 2.69 µM | [3] 3580 nM | [4] 3.09 µM | [5] 2.73 µM | [6] 2.74 µM | [7] 2.73 µM | [8] 3.01 µM | [9] 4860 nM | [10] 3190 nM | [11] 919 nM | [12] 10 µM | [13] 312 nM | [14] 2670 nM | [16] 425 nM

CCCCCC(C)OC(=O)COc1ccc(Cl)c2cccnc12 (stereo unspecified)
active: [18] 751 nM
inactive: [17]

CCCCC(CC)C(=O)OCCOCCOCCOCCOC(=O)C(CC)CCCC (stereo unspecified)
active: [1] 20 µM
not listed: [15] | [16] | [17] | [18]
inactive: all other assays above
